# This is a sample that favours compounds with a hit; in the whole collection about 8.1% have one here.
# PINK1 expr mod = modulators of PINK1 expression | PINK1 immunofluorescence, high-content cytometry, 24 h | Potency, µM (highest dose often 76.6 µM), usual class: activators | 0.2% of 410,000 active; active = well fitted activation curve with a large enough effect; inconclusive = small, poorly fitted or top-dose-only effect; cell line not stated here; also: nearly all actives have a fitted effect of over 65% in size
#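 Fluorescence from anti-PINK1 antibody, together with nuclear and cell stains, was scanned on a laser-scanning cytometer. Before staining, stable-line cells were incubated 24 hours with compounds at 5 concentrations; primary antibody 12 h at 10 degrees C.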
# VP16 counter = counter-screen for ROR gamma inhibitors: Gal4-VP16 reporter; Drosophila S2 Gal4-VP16 UAS-luciferase, luminescence, 20 h; Potency, µM (series often up to 53.6 µM), usual class: inhibitors; 3.5% of 310,000 active; AID 2546;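 also: Gal4-VP16 expression switched on by copper sulfate through the metallothionein promoter; nearly all actives have a fitted effect of over 50% in size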
# ClpP mod = qHTS Assay for Activators of ClpP; ATP-dependent Clp protease proteolytic subunit (Bacillus subtilis (strain 168)), P80244; purified B. subtilis ClpP, FRET peptide cleavage, 20 min; Potency, µM (series often up to 57.5 µM); 1.9% of 340,000 active; active = well fitted falling curve with a large enough effect; inconclusive = small, poorly fitted or top-dose-only effect; inactive = no such curve, though single readings can be large or run the other way; also: the source files actives as falling curves though it sought activators and does not explain the sign; nearly all actives have a fitted effect of over 65% in size
#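 Purified B. subtilis ClpP, 10 microg/mL final in Tris/HCl pH8 with KCl, BSA, glycerol and Tween-20, cleaved an Abz/nitrotyrosine-quenched decapeptide. Fluorescence (ex 320, em 430) was read at 0 and 20 min at room temperature. Delta was normalized to 5.8 microM ADEP and DMSO/no-enzyme controls.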
# Sfp PPTase inh = Sfp phosphopantetheinyl transferase inhibition; Biochemical Sfp PPTase activity, qHTS; Potency, µM, hits mostly inhibitors; 3.5% of 310,000 active; AID 1490;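 also: the enzyme is Sfp with the accession as filed and its product quenches rhodamine fluorescence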
#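 Fluorescence-quenching assay: 15 nM Sfp-PPTase preincubated 15 min at room temperature with compound, then 5 uM rhodamine-CoA and 12.5 uM BHQ-2-labelled YbbR peptide added. Fluorescence (ex 525/em 598 nm) read at start and after 30 min; difference gives rate.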
# Epigenetic derep = derepresses silenced GFP reporter in murine cells; 0.2% of 280,000 active; Potency, µM (highest dose often 53.9 µM), hits mostly activators; AID 1865; murine LDR cells, GFP reporter derepression, 30 h; also: nearly all actives have a fitted effect of over 60% in size
#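 GFP-positive cell count by laser-scanning cytometry (objects 20–120 um) after 30 h, 37 C compound exposure of murine LDR cells; reporter is CMV-GFP integrated at a silenced locus, inducible by HDAC or DNMT inhibitors.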
# RORgamma inh = ROR gamma (mouse) transcription inhibition. 5.4% of 310,000 active. Potency, µM (doses to about 53.6 µM), usual class: inhibitors. Drosophila S2 Gal4-RORgamma UAS-luciferase reporter, 20 h. P51450. AID 2551; also: nearly all actives have a fitted effect of over 60% in size
#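 Drosophila S2 cells stably expressing Gal4-DBD/mouse RORγ fusion under metallothionein promoter plus UAS-luciferase; compound 1 h, then 700 uM CuSO4 induction for 20 h at ambient temperature; inhibition read as reduced luminescence.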
# Numbers stand for hits; - = inactive; ? = inconclusive; . = no result shown; [ ] = dose if it differs, or a comment. Unless noted, calls follow the shape of the dose curve; as a rule, active = well fitted curve in the direction sought with a large enough effect; inconclusive = small, poorly fitted or top-dose-only effect, or another doubt; inactive = no such curve, though single readings can be large; an effect the other way counts as inactive or inconclusive.
SMILES,PINK1 expr mod,VP16 counter,ClpP mod,Sfp PPTase inh,Epigenetic derep,RORgamma inh
CCN(c1ccccc1C)S(=O)(=O)c1nnc(NC(=O)c2ccccc2C)s1,-,.,-,.,-,.
Cc1cc(C(=O)N/N=C/c2ccc[nH]2)n[nH]1,-,-,.,-,-,2.82µM
Cc1ccc(C)c2[nH]c(=O)c(CN(Cc3nnnn3C3CCCCC3)CC3CCCO3)cc12 (centres undefined),?,-,-,79µM,-,-
C/C(=N\NC(=O)c1ccn(C)n1)c1ccc(NC(=O)C2CCCC2)cc1,-,-,-,-,-,-
Clc1cccc(-c2sc(Nc3ccccc3)n[n+]2-c2ccccc2)c1Cl,-,?,-,50.1µM,.,14.1µM
COc1ccc(NC(=O)Nc2cccs2)cc1OC,.,-,-,45µM,-,-
COc1ccc(-n2c(=S)[nH]c3cc(C(=O)Nc4ccccc4OC)ccc3c2=O)cc1,.,?,.,-,-,1.58µM
COc1ccc(NC(=O)c2ccco2)cc1NC(=O)COc1ccc(Cl)c(C)c1,-,.,-,.,-,.
CC(C)(C)C1=CC(=O)C(=O)C(C(C)(C)C)=C1,-,12.6µM,-,1.12µM,-,10µM
CCN1CCN(c2ncc3c(n2)CCN(Cc2ccccc2C)C3)CC1,-,.,-,.,-,.
CN(c1ccc(C(=O)Nc2cccnc2)cc1)S(=O)(=O)c1ccccc1,-,-,.,-,.,?
COc1ccc(C(=O)NC(=S)NNC(=O)[C@H]2C[C@@H]2c2ccccc2)cc1OC,-,?,.,-,-,?
O=C1c2cc3ccccc3c(-c3ccccc3)c2C(=O)N1c1ccccn1,-,-,31.6µM,-,-,-
Cc1ccc(C)c(N(C(=O)Cn2nnc3ccccc32)C(C(=O)NCc2ccco2)c2ccncc2)c1 (centres undefined),-,-,-,-,-,-
Cc1cccc(NC(c2ccc(C)s2)c2ccc3ccc(C)nc3c2O)n1 (centres undefined),-,5µM,-,-,-,10µM
Cc1c(NC(=S)NC(=O)c2ccc(-c3ccc(Cl)cc3)o2)cccc1C(=O)O,-,-,.,-,-,-
CCCCNC(=O)C1CCN(Cc2ccccn2)CC1,-,-,-,56µM,-,-
COc1cc(Nc2nc(SCc3ccccc3Cl)nc3ccccc23)cc(OC)c1,-,.,28µM,.,-,.
COc1cc2c(NC3CCN(C)CC3)nc(N3CCCN(C)CC3)nc2cc1O,-,.,-,.,.,.
CCN(CC)CCn1c(-c2ccccc2)csc1=Nc1ccccc1,28µM,.,-,.,-,.
CCOC(=O)C1=C(C)Nc2ncnn2C1/C=C/c1ccccc1 (centres undefined),-,-,-,-,-,-
CCCCC(=O)NCc1ccc2c(c1)cc(C)n2C,-,-,-,-,-,-
Oc1ccc(-c2csc(-c3cccnc3)n2)cc1O,-,-,.,?,-,-
O=C(CN(c1cccc(Br)c1)S(=O)(=O)c1ccccc1)N1CCc2ccccc2C1,-,.,-,.,-,.
S=C(Nc1ccccc1)Nc1cccc(Cl)c1Cl,-,-,-,-,-,-
SMILES,PINK1 expr mod,VP16 counter,ClpP mod,Sfp PPTase inh,Epigenetic derep,RORgamma inh
NS(=O)(=O)c1ccc(CCn2c(=S)[nH]c3ccccc3c2=O)cc1,-,-,.,-,-,?
Cc1ccc(Cl)cc1N1CCN(S(=O)(=O)c2ccc(-c3cnc(C4CC4)o3)cc2)CC1,-,.,-,.,-,.
CNC(=S)N(Cc1ccc(OC)cc1)Cc1cc2cc(C)ccc2[nH]c1=O,-,-,.,-,-,-
COc1ccc(C2/C=C\CN(C(=O)C3CCCCC3)C(Cc3ccccc3)C(=O)N2Cc2ccc(F)cc2)cc1 (centres undefined),.,-,.,-,.,-
O=C(Nc1nc2ccccc2[nH]1)C1CCCO1 (centres undefined),-,-,-,-,-,-
CCc1nc2c(sc3nc4c(cc32)COC(C)(C)C4)c(=O)n1Cc1ccco1,-,-,-,3.5µM,-,-
CC(C)(C)c1ccc(C(=O)NC2(C(F)(F)F)NC(=O)N(CCc3ccccc3)C2=O)cc1 (centres undefined),-,.,-,.,-,.
O=C(COc1ccc(Br)cc1Br)NC(=S)N1CCCc2ccccc21,-,-,-,56µM,-,-
Nc1nc(-c2ccc(Oc3ccccc3)cc2)cs1,-,-,-,-,.,-
CCCOc1ccc(C(=O)CCN2CCCCC2)cc1,-,14.1µM,-,-,-,?
Cc1ccc2c(c1)nc(SCC(O)c1ccc(Br)cc1)n2C (centres undefined),-,.,-,.,-,.
CC(=O)N(Cc1ccccc1)Cc1nc2sc(C)c(C)c2c(=O)[nH]1,-,-,.,-,-,-
Cc1cc(C)nc(SCNC(=O)c2ccc(F)cc2)n1,-,?,-,50µM,-,?
CC1CCCC(NC(=O)COC(=O)CCC2CCCC2)C1C (centres undefined),-,0.56µM,-,-,-,-
Cc1ccc2nc(NC(=O)CSc3nccn3Cc3ccc(F)cc3)sc2c1,-,.,-,.,-,.
O=C(O)c1ccc2[nH]c3c(c2c1)CSCC3,-,-,-,40µM,-,-
COC(=O)C1=C(C)NC(C)=C(C(=O)OC)C1C(=O)OCCN1C(=O)c2ccccc2C1=O,-,-,7.1µM,-,-,-
COc1ccc(-c2nnc(SCCOc3cccc(C)c3)n2N)cc1,-,-,-,-,-,-
CN(C)CCN(C(=O)c1ccc(Br)s1)c1nc2cc3c(cc2s1)OCCO3,-,-,.,56µM,-,-
COc1ccc(C2c3c(n(C)c4ccccc34)C(=O)N2CC(=O)Nc2ccc(C)cc2Cl)cc1 (centres undefined),-,.,32µM,.,-,.
O=C(Nc1ccc(-c2cscn2)cc1)C1CCCN(Cc2ccccc2)C1 (centres undefined),-,-,-,-,.,1.78µM
CSc1nnc(-c2ccco2)c(-c2ccco2)n1,-,-,-,10µM,?,-
Cc1ccc(S(=O)(=O)Nc2ccccc2O)cc1,.,.,-,.,.,.
COC1C(CO)OC(n2c3c(Cl)cccc3c3c4c(c5c6cccc(Cl)c6[nH]c5c32)C(=O)NC4=O)C(O)C1O (centres undefined),40µM,.,-,.,.,.
O=C1NC(=S)CN1c1ccccc1,-,?,-,5.6µM,-,?

# High-throughput results as filed in PubChem.
